{"source": "PubChem BioAssay (NCI)", "note": "About 79,000 compounds went through this panel and 15% of them were active in at least one assay; those are over-represented in the sample as a whole. A number with no mark means an inactive call. The source made the active and inactive calls. Cut-off read from the data, not from the text of the source: active = growth inhibition above about 70%; inactive = the rest.", "data": [{"test": "NCI Yeast Anticancer Drug Screen. Data for the rad52 strain (AID 147);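 note: 0% = growth of vehicle-treated control cultures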", "conditions": "S. cerevisiae rad52 mutant growth inhibition; at 33.0 µM; active compounds read high", "procedure,_shortened": "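Growth of repair-deficient yeast cells was compared between compound-treated and vehicle-treated cultures to give percent inhibition.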", "values": [{"compound": "O=CC=C(c1ccccc1)c1ccccc1", "growth inhibition": "8%"}, {"compound": "FC(F)(F)c1nc2nc(Cl)c(Cl)nc2n1CCCN1CCOCC1", "growth inhibition": "20%"}, {"compound": "BrCC[P+](c1ccccc1)(c1ccccc1)c1ccccc1", "growth inhibition": "94% (active)"}, {"compound": "N#CSc1ccc(S(N)(=O)=O)cc1", "growth inhibition": "-1%"}, {"compound": "O=[N+]([O-])c1ccc2nc3ccccc3cc2c1", "growth inhibition": "74% (active)"}, {"compound": "O=C(NC(Nc1ccc(F)c(Cl)c1)(C(F)(F)F)C(F)(F)F)C(C(F)(F)F)C(F)(F)F", "growth inhibition": "93% (active)"}, {"compound": "O=C(/C=C\\c1ccc(Cl)cc1Cl)c1cccs1", "growth inhibition": "10%"}, {"compound": "O=C(NCCCCNCCCNC(=O)c1cc(-c2ccccc2)nc2ccccc12)c1cc(-c2ccccc2)nc2ccccc12", "growth inhibition": "40%"}, {"compound": "NC(=NCc1ccccc1)N/N=C\\c1ccnc2ccccc12", "growth inhibition": "0%"}, {"compound": "CCCCN(CCCC)CCSc1ccc(Cl)cc1", "growth inhibition": "16%"}, {"compound": "COc1cc(C2C3=C(COC3=O)Oc3cc4c(cc32)OCO4)ccc1O", "note": "(centres undefined)", "growth inhibition": "34%"}, {"compound": "C#CCCCc1ccccc1", "growth inhibition": "-43%"}, {"compound": "CCc1ccc(NS(=O)(=O)c2ccccc2)c([N+](=O)[O-])c1", "growth inhibition": "30%"}, {"compound": "COc1ccc(C2c3cc4c(cc3OC(C)(O)C2C)OCO4)c(OC)c1", "note": "(centres undefined)", "growth inhibition": "10%"}, {"compound": "COC(=O)c1ccc(CCC2=CC(=O)C(Br)=CC2=O)cc1", "growth inhibition": "52%"}, {"compound": "NNC(=O)CCc1ccc2ccc3ccccc3c2c1", "growth inhibition": "13%"}, {"compound": "Cn1c2ccccc2c(=O)c2cc(NC(=O)CCCCC(=O)Nc3ccc4c(c3)c(=O)c3ccccc3n4C)ccc21", "growth inhibition": "76% (active)"}, {"compound": "CC(CC(C)(C)[N+](C)(C)C)[N+](C)(C)C", "note": "(centres undefined)", "growth inhibition": "15%"}, {"compound": "CC1CCN(CCC(=O)c2ccc(Cl)cc2)CC1", "growth inhibition": "41%"}, {"compound": "CCCCCCCCCCCCCCC(C(=O)[O-])[n+]1ccccc1", "note": "(centres undefined)", "growth inhibition": "-1%"}, {"compound": "CNC1C(OC2C(OC3C(O)C(O)C(N=C(N)N)C(O)C3N=C(N)N)OC(C)C2(O)CO)OC(CO)C(O)C1O", "note": "(centres undefined)", "growth inhibition": "28%"}, {"compound": "O=C(O)c1ccccc1-c1ccccc1C(=O)Nc1ccc2c(c1)Cc1ccccc1-2", "growth inhibition": "51%"}, {"compound": "O=[N+]([O-])c1cccc2nc3ccccc3c(NCCCN3CCOCC3)c12", "growth inhibition": "98% (active)"}, {"compound": "C=CC(C)(O)CCC1C(=C)C(O)CC2C(C)(C)CCCC12C", "note": "(centres undefined)", "growth inhibition": "54%"}, {"compound": "CN1c2ccc(Cl)cc2C(=O)NC1c1ccc([N+](=O)[O-])s1", "note": "(centres undefined)", "growth inhibition": "97% (active)"}, {"compound": "[O-][n+]1c2ccc(O)cc2nc2ccc(Br)cc21", "growth inhibition": "83% (active)"}, {"compound": "O=C1c2ccccc2-c2nc3ccccc3nc21", "growth inhibition": "90% (active)"}, {"compound": "CCCCN1C(=O)N(c2ccc(OCC)cc2)C2N(CCCC)C1C(C)(C)C2(C)C", "note": "(centres undefined)", "growth inhibition": "30%"}, {"compound": "CO[C@H]1C[C@](C)(O)Cc2cc3c(c(O)c21)C(=O)c1c(O)cc2c(c1C3=O)O[C@@H]1O[C@@]2(C)[C@H](O)[C@@H](N(C)C)[C@@H]1O", "growth inhibition": "60%"}, {"compound": "COc1cc2c(cc1[N+](=O)[O-])C(=O)C(Br)(Br)CCC2", "growth inhibition": "99% (active)"}, {"compound": "O=C1OC(CCl)CN1/N=C/c1ccc([N+](=O)[O-])o1", "note": "(centres undefined)", "growth inhibition": "54%"}, {"compound": "CN(C)CCOc1ccc2c(c1)C/C(=C/c1ncc([N+](=O)[O-])n1C)C2=O", "growth inhibition": "91% (active)"}, {"compound": "CCCCCCCCCCCCCCCCCCN(C)CC(COP(=O)([O-])OCC[N+](C)(C)C)OC", "note": "(centres undefined)", "growth inhibition": "98% (active)"}, {"compound": "CC(C)c1ccccc1NC(=O)/C(Cl)=C(\\Cl)C(=O)O", "growth inhibition": "5%"}, {"compound": "O=[N+]([O-])C(=C(Sc1ccccc1)Sc1ccccc1)C(Cl)=C(Cl)Cl", "growth inhibition": "56%"}, {"compound": "C(=C\\c1ccccc1)/COc1ccccc1C(N1CCOCC1)n1nc2ccccc2n1", "note": "(centres undefined)", "growth inhibition": "85% (active)"}, {"compound": "O=C1C(Nc2ccccc2)=C(Oc2ccccc2)C(=O)c2ccccc21", "growth inhibition": "23%"}, {"compound": "CCN(CC)CCN1C(=O)c2cccc3cc(OC)cc(c23)C1=O", "growth inhibition": "91% (active)"}, {"compound": "CN(C)Cc1cc(N=Nc2ccc(Cl)cc2)cc(CN(C)C)c1O", "growth inhibition": "16%"}]}]}
